Assay [1] can be described thus: NCI Yeast Anticancer Drug Screen. Data for the rad50 strain (AID 155).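 Note: 0% = growth of vehicle-only cultures of the same strain.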 The settings on record: S. cerevisiae rad50 strain growth inhibition, stronger effect = higher value. The gist of the method:
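Cells are treated with compound, grown, and their growth is then scored against vehicle-only cultures of the same repair-deficient yeast strain.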

The nature of assay [2]: NCI Yeast Anticancer Drug Screen. Data for the mec2-1 strain (AID 157). The settings on record: S. cerevisiae mec2-1 strain, stronger effect = higher value. The method, boiled down: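 Mutant yeast (mec2-1) grown with compound; growth inhibition relative to vehicle control reported.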
The nature of assay [3]: NCI Yeast Anticancer Drug Screen. Data for the sgs1 mgt1 strain (AID 161).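 Note: 0% = growth of cultures given vehicle only.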 Particulars: S. cerevisiae sgs1 mgt1 strain, stronger effect = higher value. The method, boiled down: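 Yeast cells carrying a defined DNA-repair defect were exposed to test compounds. Growth inhibition was measured relative to vehicle-treated controls.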
Assay [4] in a line: NCI Yeast Anticancer Drug Screen. Data for the cln2 rad14 strain (AID 165).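 Note: 0% = growth equal to vehicle treated cultures.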 The settings on record: S. cerevisiae cln2 rad14 strain, stronger effect = higher value. The method, boiled down: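 Readout is yeast growth inhibition versus vehicle-treated controls, using a strain with cln2 and rad14 alterations exposed to compound.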
A short description of assay [5]: NCI Yeast Anticancer Drug Screen. Data for the bub3 strain (AID 167). The settings on record: S. cerevisiae bub3 mutant strain, stronger effect = higher value. The method, boiled down: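 Part of a panel of yeast mutants defective in DNA damage repair or cell cycle regulation. Each strain is grown with compound, and inhibition is calculated relative to solvent-treated cultures.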

A short description of assay [6]: NCI Yeast Anticancer Drug Screen. Data for the mlh1 rad18 strain (AID 175). Particulars: S. cerevisiae mlh1 rad18 strain growth inhibition, stronger effect = higher value. The gist of the method: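 Genetically defined yeast (DNA repair-deficient) exposed to compounds; growth inhibition determined relative to vehicle.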
[7] abbreviates: at 5.0 µM (retest, dose inferred, filed as 0.5).
The mark [8] stands for this setting: at 50.0 µM (retest, dose inferred, filed as 5.0).

This is part of a sample that, as a whole, favours compounds with a hit. Of some 79,000 tested, about 15% had one in any assay. Unmarked numbers belong to inactive results. The source made the active and inactive calls. Cut-off read from the data, not from the text of the source: active = growth inhibition above about 70%; inactive = the rest.

The values that follow come from PubChem BioAssay (NCI).

Consider `CC(=O)Oc1c(Cl)cc(Cl)cc1C(c1cc(Cl)cc(Cl)c1OC(C)=O)C(Cl)(Cl)Cl`, for which the growth inhibition in assay [1] (setting [7]) is 6%; in assay [1] (setting [8]), 31%; in assay [1] (at 50.0 µM), 90.8% (active); in assay [2] (setting [7]) it was 2%; in assay [2] (setting [8]) it was 25%; in assay [2] (at 50.0 µM) it was 98.3% (active). In addition, the growth inhibition in assay [3] (setting [7]) was -1%; in assay [3] (setting [8]), -5%; in assay [3] (at 50.0 µM), 83.9% (active); in assay [4] (setting [7]), -10%; in assay [4] (setting [8]), 2%; in assay [4] (at 50.0 µM), 82.8% (active). The growth inhibition in assay [5] (setting [7]) was -3%; in assay [5] (setting [8]) it was 20%; in assay [5] (at 50.0 µM), 98.3% (active); in assay [6] (setting [7]), -2%; in assay [6] (setting [8]) it was 23%; in assay [6] (at 50.0 µM), 95.5% (active).
Take `O=C(O)/C(=C\c1ccc(F)cc1)c1ccccc1`: the growth inhibition was -3% in assay [1] (setting [7]); -12% in assay [1] (setting [8]); 48% in assay [1] (at 50.0 µM); -18% in assay [2] (setting [7]); -9% in assay [2] (setting [8]); 64.9% in assay [2] (at 50.0 µM). Also, the growth inhibition in assay [3] (setting [7]) was -4%; in assay [3] (setting [8]), -16%; in assay [3] (at 50.0 µM), 11.9%; in assay [4] (setting [7]), 29%; in assay [4] (setting [8]), 11%; in assay [4] (at 50.0 µM), 38.8%. The growth inhibition in assay [5] (setting [7]) was 3%; in assay [5] (setting [8]), 28%; in assay [5] (at 50.0 µM), 70.8% (active); in assay [6] (setting [7]), -12%; in assay [6] (setting [8]) it was 9%; in assay [6] (at 50.0 µM), 50.2%.
In the case of `CCCCCCCCCCCCCCCCNc1ccn(C2CC(OP(=O)(O)OCC3OC(n4cc(CC)c(=O)[nH]c4=O)CC3O)C(CO)O2)c(=O)n1` (configuration not stated), the growth inhibition is 73% (active) in assay [1] (setting [7]); 97% (active) in assay [1] (setting [8]); 41.8% in assay [1] (at 50.0 µM); 26% in assay [2] (setting [7]); 97% (active) in assay [2] (setting [8]); 12.8% in assay [2] (at 50.0 µM). For the same compound, the growth inhibition in assay [3] (setting [7]) was 94% (active); in assay [3] (setting [8]) it was 97% (active); in assay [3] (at 50.0 µM) it was 58%; in assay [4] (setting [7]) it was 7%; in assay [4] (setting [8]), 64%; in assay [4] (at 50.0 µM), 39.5%. For the same compound, the growth inhibition in assay [5] (setting [7]) was -19%; in assay [5] (setting [8]) it was 92% (active); in assay [5] (at 50.0 µM), 11.8%; in assay [6] (setting [7]) it was 59%; in assay [6] (setting [8]), 87% (active); in assay [6] (at 50.0 µM), 16.3%.
As for `CC(C)C(C)OC(=O)Nc1cccc(O)c1` (configuration not stated), the growth inhibition in assay [1] (setting [7]) is -142%; in assay [1] (setting [8]), -141%; in assay [1] (at 50.0 µM), 35.3%; in assay [2] (setting [7]), -48%; in assay [2] (setting [8]), -53%; in assay [2] (at 50.0 µM) it was 3.15%. The growth inhibition in assay [3] (setting [7]) was -66%; in assay [3] (setting [8]) it was -48%; in assay [3] (at 50.0 µM), 18.1%; in assay [4] (setting [7]), -50%; in assay [4] (setting [8]), -54%; in assay [4] (at 50.0 µM), 46.5%. The growth inhibition in assay [5] (setting [7]) was -67%; in assay [5] (setting [8]) it was -74%; in assay [5] (at 50.0 µM), 2.3%; in assay [6] (setting [7]) it was -144%; in assay [6] (setting [8]), -102%; in assay [6] (at 50.0 µM), 18.4%.
`CC(NNC(=S)N1CC2CCC(CC2)C1)c1cc2ccccc2cn1` (configuration not stated): the growth inhibition in assay [1] (setting [7]) was 97% (active); in assay [1] (setting [8]), 97% (active); in assay [1] (at 50.0 µM), 96.9% (active); in assay [2] (setting [7]) it was 97% (active); in assay [2] (setting [8]), 99% (active); in assay [2] (at 50.0 µM), 97.4% (active). Moreover, the growth inhibition in assay [3] (setting [7]) is 98% (active); in assay [3] (setting [8]) it was 99% (active); in assay [3] (at 50.0 µM) it was 94.5% (active); in assay [4] (setting [7]), 72% (active); in assay [4] (setting [8]) it was 61%; in assay [4] (at 50.0 µM) it was 92.6% (active). Also, the growth inhibition in assay [5] (setting [7]) was 98% (active); in assay [5] (setting [8]), 99% (active); in assay [5] (at 50.0 µM), 98.2% (active); in assay [6] (setting [7]), 98% (active); in assay [6] (setting [8]), 99% (active); in assay [6] (at 50.0 µM) it was 98% (active).
Consider `COc1ccc(C2Oc3c(cccc3OC)C=C2[N+](=O)[O-])cc1` (configuration not stated), for which the growth inhibition was 20% in assay [1] (setting [7]); 96% (active) in assay [1] (setting [8]); 40.5% in assay [1] (at 50.0 µM); 23% in assay [2] (setting [7]); 98% (active) in assay [2] (setting [8]); 40.1% in assay [2] (at 50.0 µM). In addition, the growth inhibition was 40% in assay [3] (setting [7]); 96% (active) in assay [3] (setting [8]); 37.7% in assay [3] (at 50.0 µM); 12% in assay [4] (setting [7]); 92% (active) in assay [4] (setting [8]); -4.5% in assay [4] (at 50.0 µM). Further, the growth inhibition is 45% in assay [5] (setting [7]); 96% (active) in assay [5] (setting [8]); 45.2% in assay [5] (at 50.0 µM); 33% in assay [6] (setting [7]); 98% (active) in assay [6] (setting [8]); 44% in assay [6] (at 50.0 µM).
`O=S(=O)(O)c1cc(N=Nc2ccc(O)c(O)c2)ccc1/C=C/c1ccc(N=Nc2ccc(O)c(O)c2)cc1S(=O)(=O)O`: the growth inhibition was 29% in assay [1] (setting [7]); 83% (active) in assay [1] (setting [8]); 57% in assay [1] (at 50.0 µM); 30% in assay [2] (setting [7]); 89% (active) in assay [2] (setting [8]); 67.6% in assay [2] (at 50.0 µM). For the same compound, the growth inhibition is 23% in assay [3] (setting [7]); 89% (active) in assay [3] (setting [8]); 68.5% in assay [3] (at 50.0 µM); 31% in assay [4] (setting [7]); 31% in assay [4] (setting [8]); 18.8% in assay [4] (at 50.0 µM). Also, the growth inhibition in assay [5] (setting [7]) was 34%; in assay [5] (setting [8]), 86% (active); in assay [5] (at 50.0 µM) it was 76.3% (active); in assay [6] (setting [7]), 33%; in assay [6] (setting [8]) it was 83% (active); in assay [6] (at 50.0 µM) it was 75.4% (active).
With `CCOC(=O)c1c(I)[nH]c(I)c1C`, the growth inhibition in assay [1] (setting [7]) was -1%; in assay [1] (setting [8]), 11%; in assay [1] (at 50.0 µM) it was 30.3%; in assay [2] (setting [7]) it was 0%; in assay [2] (setting [8]) it was 5%; in assay [2] (at 50.0 µM), 10.2%. For the same compound, the growth inhibition in assay [3] (setting [7]) was -1%; in assay [3] (setting [8]), 14%; in assay [3] (at 50.0 µM), 22.2%; in assay [4] (setting [7]), -1%; in assay [4] (setting [8]), 3%; in assay [4] (at 50.0 µM), 10.6%. Moreover, the growth inhibition in assay [5] (setting [7]) was 4%; in assay [5] (setting [8]), 3%; in assay [5] (at 50.0 µM) it was 38.5%; in assay [6] (setting [7]), 2%; in assay [6] (setting [8]) it was 9%; in assay [6] (at 50.0 µM) it was 42.3%.
For the compound `CCOC(=O)c1ccc([N+](=O)[O-])o1`, the growth inhibition in assay [1] (setting [7]) was 5%; in assay [1] (setting [8]), 24%; in assay [1] (at 50.0 µM), 94.4% (active); in assay [2] (setting [7]), 4%; in assay [2] (setting [8]) it was 11%; in assay [2] (at 50.0 µM), 53.1%. Further, the growth inhibition was 3% in assay [3] (setting [7]); 14% in assay [3] (setting [8]); 66.1% in assay [3] (at 50.0 µM); -1% in assay [4] (setting [7]); 11% in assay [4] (setting [8]); 28.3% in assay [4] (at 50.0 µM). Besides, the growth inhibition is 7% in assay [5] (setting [7]); 49% in assay [5] (setting [8]); 91% (active) in assay [5] (at 50.0 µM); 2% in assay [6] (setting [7]); 30% in assay [6] (setting [8]); 83.7% (active) in assay [6] (at 50.0 µM).
